Data published in paper PMC5700166.
Substitutions are numbered along the chain they refer to.

Legend:
Experiment in all cases: protein-binding microarray (PBM); PBM: ~300 nM protein, 6 mM HEPES pH 7.8, 80 mM KCl, 0.5 mM EDTA, 0.5 mM EGTA, 6% glycerol, 35 ng/ul poly-dIdC, 1% milk, 1 h, room temperature; Ap Aiptasia and Nv Nematostella (sea anemones) / Co Capsaspora / Aq Amphimedon (sponge) / Dm Drosophila / Hu human; RHD is the Rel homology domain; high values mean tight binding
Conditions in all cases: dsDNA, one strand shown
GST-Ap-NF-kB RHD = molecular target: T1, GST-Ap-NF-kB RHD (Exaiptasia pallida (Aiptasia), UniProt A0A913YAJ5 2-422)
T1 sequence: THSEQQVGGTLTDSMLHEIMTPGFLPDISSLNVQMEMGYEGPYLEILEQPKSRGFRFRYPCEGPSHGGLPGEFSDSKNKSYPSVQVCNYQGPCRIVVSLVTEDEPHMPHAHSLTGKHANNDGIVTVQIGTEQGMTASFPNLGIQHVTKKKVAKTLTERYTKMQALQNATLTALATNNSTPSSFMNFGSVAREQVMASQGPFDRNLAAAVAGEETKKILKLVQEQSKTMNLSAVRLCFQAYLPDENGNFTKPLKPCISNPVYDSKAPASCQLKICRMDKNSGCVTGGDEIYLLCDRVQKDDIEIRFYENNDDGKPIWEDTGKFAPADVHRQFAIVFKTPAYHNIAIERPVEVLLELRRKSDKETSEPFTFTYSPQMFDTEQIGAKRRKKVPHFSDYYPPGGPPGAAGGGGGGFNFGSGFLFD

[1] = molecular target: T2, GST-Nv-NF-kB (Cys allele) (Nematostella vectensis, UniProt E5G601 2-411)
T2 sequence: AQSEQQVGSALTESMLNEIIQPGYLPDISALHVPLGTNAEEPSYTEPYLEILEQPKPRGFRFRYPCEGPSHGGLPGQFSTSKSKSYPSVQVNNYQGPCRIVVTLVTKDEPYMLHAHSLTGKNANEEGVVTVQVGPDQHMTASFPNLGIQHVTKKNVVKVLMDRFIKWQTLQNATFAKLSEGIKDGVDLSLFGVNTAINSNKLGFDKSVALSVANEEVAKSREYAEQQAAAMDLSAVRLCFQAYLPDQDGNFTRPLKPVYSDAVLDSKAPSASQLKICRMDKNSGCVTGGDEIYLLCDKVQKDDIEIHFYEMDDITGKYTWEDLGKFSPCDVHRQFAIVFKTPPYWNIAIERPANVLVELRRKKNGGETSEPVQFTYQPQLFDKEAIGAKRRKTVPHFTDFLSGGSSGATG

[2] = molecular target: T3, GST-Nv-NF-kB (Ser allele) (Nematostella vectensis, UniProt A7UNT2 2-411)
T3 sequence: T2 sequence with Q21R, C66S, S207N, E215Q, V217A, E225K, A268E, D399E

GST-Co-NF-kB = molecular target: T4, GST-Co-NF-kB (Capsaspora owczarzaki, UniProt F1ARL5 200-546)
T4 sequence: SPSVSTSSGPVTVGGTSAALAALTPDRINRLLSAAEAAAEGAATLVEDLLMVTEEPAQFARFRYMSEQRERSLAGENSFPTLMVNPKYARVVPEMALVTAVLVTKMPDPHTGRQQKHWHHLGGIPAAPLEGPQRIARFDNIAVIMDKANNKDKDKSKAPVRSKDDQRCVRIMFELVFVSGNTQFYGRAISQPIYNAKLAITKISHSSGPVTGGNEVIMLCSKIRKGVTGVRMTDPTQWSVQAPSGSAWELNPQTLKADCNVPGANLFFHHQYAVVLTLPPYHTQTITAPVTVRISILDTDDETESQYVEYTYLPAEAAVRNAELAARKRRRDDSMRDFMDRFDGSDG

GST-Dm-Relish = molecular target: T5, GST-Dm-Relish (Drosophila melanogaster, UniProt Q94527 99-473)
T5 sequence: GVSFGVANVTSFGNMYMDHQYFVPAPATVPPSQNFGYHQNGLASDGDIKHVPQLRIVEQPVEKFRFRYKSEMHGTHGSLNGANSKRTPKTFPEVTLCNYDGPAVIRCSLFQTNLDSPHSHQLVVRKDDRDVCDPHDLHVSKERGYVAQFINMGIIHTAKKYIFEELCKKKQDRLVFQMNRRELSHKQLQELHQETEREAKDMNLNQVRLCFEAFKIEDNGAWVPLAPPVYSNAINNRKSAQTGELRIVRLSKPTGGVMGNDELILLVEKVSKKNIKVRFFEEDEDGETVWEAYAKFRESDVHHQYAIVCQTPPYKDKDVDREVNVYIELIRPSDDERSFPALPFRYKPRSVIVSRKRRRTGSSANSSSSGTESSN

GST-Aq-NF-kB = molecular target: T6, GST-Aq-NF-kB (Amphimedon queenslandica, UniProt A9Y5G7 2-389)
T6 sequence: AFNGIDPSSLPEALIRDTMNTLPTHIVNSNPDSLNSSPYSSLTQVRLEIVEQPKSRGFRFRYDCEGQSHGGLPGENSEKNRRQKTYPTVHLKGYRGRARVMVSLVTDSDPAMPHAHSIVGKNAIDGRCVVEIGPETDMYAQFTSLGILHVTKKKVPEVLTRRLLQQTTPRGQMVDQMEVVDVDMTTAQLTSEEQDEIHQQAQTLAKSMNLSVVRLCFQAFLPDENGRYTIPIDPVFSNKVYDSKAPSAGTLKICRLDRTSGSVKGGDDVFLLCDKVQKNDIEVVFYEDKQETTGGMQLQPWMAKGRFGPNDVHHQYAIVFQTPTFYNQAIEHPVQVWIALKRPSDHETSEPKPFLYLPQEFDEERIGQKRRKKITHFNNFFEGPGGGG

GST-Hu-p50 = GST-Hu-p50 (Homo sapiens, UniProt P19838 7-356)
GST-Hu-p50, sequence (P19838 7-356): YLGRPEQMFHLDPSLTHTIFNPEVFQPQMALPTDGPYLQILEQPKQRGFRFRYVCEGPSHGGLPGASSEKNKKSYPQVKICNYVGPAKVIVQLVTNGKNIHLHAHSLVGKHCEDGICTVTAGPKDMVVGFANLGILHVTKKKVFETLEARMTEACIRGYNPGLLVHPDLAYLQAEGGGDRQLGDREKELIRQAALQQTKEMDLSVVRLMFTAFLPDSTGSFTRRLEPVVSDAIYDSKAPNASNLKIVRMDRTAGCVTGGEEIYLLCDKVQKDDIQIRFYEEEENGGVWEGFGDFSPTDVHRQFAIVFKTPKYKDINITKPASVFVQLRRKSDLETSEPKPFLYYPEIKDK

| Sequence | binding signal (GST-Ap-NF-kB RHD) | binding signal [1] | binding signal [2] | binding signal (GST-Co-NF-kB) | binding signal (GST-Dm-Relish) | binding signal (GST-Aq-NF-kB) | binding signal (GST-Hu-p50) |
| --- | --- | --- | --- | --- | --- | --- | --- |
| CCGATTAACATCAAATAAACCCCTGATGTTAATCGGGTCTTGATTCGCTTGACGCTGCTG | 4.74 z-score | 5.11 z-score | 4.3 z-score | 2.32 z-score | 6.13 z-score | 5.4 z-score | 4.96 z-score |
| CCGATTAACATCAGGGGATTGGATGATGTTAATCGGGTCTTGATTCGCTTGACGCTGCTG | 4.77 z-score | 4.99 z-score | 6.52 z-score | 2.06 z-score | 2.73 z-score | 3.69 z-score | 4.98 z-score |
| CCGATTAACATCAATGTTCCCCCTGATGTTAATCGGGTCTTGATTCGCTTGACGCTGCTG | 6.95 z-score | 6.49 z-score | 7.58 z-score | 11 z-score | 5.32 z-score | 6.17 z-score | 5.74 z-score |
| CCGATTAACATCAAAACCCCCCCTGATGTTAATCGGGTCTTGATTCGCTTGACGCTGCTG | 8.72 z-score | 6.19 z-score | 6.72 z-score | 6.13 z-score | 9.97 z-score | 7.1 z-score | 6.53 z-score |
| CCGATTAACATCAGGGGGATTTATGATGTTAATCGGGTCTTGATTCGCTTGACGCTGCTG | 8.91 z-score | 9.22 z-score | 10 z-score | 6.7 z-score | 8.87 z-score | 7.3 z-score | 7.42 z-score |
| CCGATTAACATCAAGGGACCCCCTGATGTTAATCGGGTCTTGATTCGCTTGACGCTGCTG | 5.77 z-score | 3.16 z-score | 3.36 z-score | 2.03 z-score | 7.64 z-score | 4.72 z-score | 3.57 z-score |
| CCGATTAACATCAGGGGGATATATGATGTTAATCGGGTCTTGATTCGCTTGACGCTGCTG | 6.45 z-score | 5.67 z-score | 6.14 z-score | 6.72 z-score | 4.91 z-score | 5.58 z-score | 5.49 z-score |
| CCGATTAACATCAGGGGATTGTATGATGTTAATCGGGTCTTGATTCGCTTGACGCTGCTG | 6.91 z-score | 7.07 z-score | 8.67 z-score | 3.04 z-score | 4.19 z-score | 5.12 z-score | 6.01 z-score |
| CCGATTAACATCACATTTTTCCCTGATGTTAATCGGGTCTTGATTCGCTTGACGCTGCTG | 3.43 z-score | 5.03 z-score | 7.3 z-score | 5.64 z-score | 2.56 z-score | 4.26 z-score | 3.84 z-score |
| CCGATTAACATCACATCCCCCCCTGATGTTAATCGGGTCTTGATTCGCTTGACGCTGCTG | 6.1 z-score | 4.66 z-score | 4.88 z-score | 6.54 z-score | 4.53 z-score | 4.42 z-score | 4.32 z-score |
| CCGATTAACATCACGGGAATTCCTGATGTTAATCGGGTCTTGATTCGCTTGACGCTGCTG | 7.73 z-score | 7.86 z-score | 5.2 z-score | 5.35 z-score | 8.07 z-score | 8.38 z-score | 4.61 z-score |
| CCGATTAACATCAGTACTCCCCATGATGTTAATCGGGTCTTGATTCGCTTGACGCTGCTG | 3.64 z-score | 2.81 z-score | 2.45 z-score | 2.88 z-score | 4.81 z-score | 2.35 z-score | 2.2 z-score |
| CCGATTAACATCACATTCCCCCCTGATGTTAATCGGGTCTTGATTCGCTTGACGCTGCTG | 6.91 z-score | 6.39 z-score | 6.97 z-score | 8.44 z-score | 4.58 z-score | 5.7 z-score | 5.73 z-score |
| CCGATTAACATCAGGGGGTTTACTGATGTTAATCGGGTCTTGATTCGCTTGACGCTGCTG | 7.86 z-score | 6.45 z-score | 7.4 z-score | 2.97 z-score | 9.74 z-score | 7.06 z-score | 7.11 z-score |
| CCGATTAACATCAGAATCTCCCCTGATGTTAATCGGGTCTTGATTCGCTTGACGCTGCTG | 7.81 z-score | 6.42 z-score | 6.73 z-score | 6.25 z-score | 3.02 z-score | 5.81 z-score | 5.32 z-score |
| CCGATTAACATCAAGGGAAATCCTGATGTTAATCGGGTCTTGATTCGCTTGACGCTGCTG | 5.35 z-score | 7.47 z-score | 6.52 z-score | 3.33 z-score | 6.05 z-score | 6.57 z-score | 4.65 z-score |
| CCGATTAACATCAGGGAAAATTATGATGTTAATCGGGTCTTGATTCGCTTGACGCTGCTG | 5.47 z-score | 7.77 z-score | 8.46 z-score | 6.45 z-score | 2.28 z-score | 6.77 z-score | 5.34 z-score |
| CCGATTAACATCAGGGGGGTTTATGATGTTAATCGGGTCTTGATTCGCTTGACGCTGCTG | 7.17 z-score | 5.54 z-score | 6.69 z-score | 4.39 z-score | 8.97 z-score | 6.15 z-score | 6.31 z-score |
| CCGATTAACATCAGAAATTTCCCTGATGTTAATCGGGTCTTGATTCGCTTGACGCTGCTG | 5.84 z-score | 8.58 z-score | 8.13 z-score | 5.21 z-score | 4.81 z-score | 7.73 z-score | 5.92 z-score |
